Results: PubChem BioAssay
Active and inactive are the calls of the source.

Tests used:
[1] = binders of probe aFSTL3 on microarray, primary screen, stem cell growth factor project, biochemical, small-molecule microarray, fluorescence 635/667 (AID 1064); conditions: higher = more signal;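 note: measures binding of the biotinylated anti-FSTL3 antibody to printed compounds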
[2] = binders from COS7 lysate, DM2A8 probe, primary screen, torsin A project, cell lysate, small-molecule microarray, fluorescence 635/667 (AID 1065); conditions: higher = more signal, COS7 lysate expressing mutant human TOR1A
[3] = binders of probe aFGF2 on microarray, primary screen, stem cell growth factor project, biochemical, small-molecule microarray, fluorescence 635/667 (AID 1067); conditions: higher = more signal;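 note: measures binding of biotinylated aFGF2 protein to printed compounds on slides; z-score merges feature fluorescence and signal-to-noise across triplicate slides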
[4] = binders of probe aFGF10 on microarray, primary screen, stem cell growth factor project, biochemical, small-molecule microarray, fluorescence 635/667 (AID 1071); conditions: higher = more signal;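 note: score merges 667 nm spot intensity and signal to noise from triplicate slides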
[5] = molecular target: Neurogenic locus notch homolog protein 2 (Homo sapiens) (UniProt Q04721); assay: Notch2 binders on small-molecule microarrays, primary screen, biochemical, small-molecule microarray, 635 nm fluorescence, stem cell growth factors (AID 1073); conditions: Notch2 binding, higher = more signal
[6] = molecular target: Pro-neuregulin-1, membrane-bound isoform (Homo sapiens) (UniProt Q02297); assay: NRG1 binders on small-molecule microarrays, primary screen, psychiatric disease protein project, biochemical, small-molecule microarray, fluorescence 635/667 (AID 1075); conditions: NRG1 binding, 635 nm fluorescence, higher = more signal;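 note: score combines 667 nm spot fluorescence with signal to noise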
Pro-neuregulin-1, membrane-bound isoform (Homo sapiens), sequence (Q02297 whole entry, looked up, the tested form may be a part, canonical isoform): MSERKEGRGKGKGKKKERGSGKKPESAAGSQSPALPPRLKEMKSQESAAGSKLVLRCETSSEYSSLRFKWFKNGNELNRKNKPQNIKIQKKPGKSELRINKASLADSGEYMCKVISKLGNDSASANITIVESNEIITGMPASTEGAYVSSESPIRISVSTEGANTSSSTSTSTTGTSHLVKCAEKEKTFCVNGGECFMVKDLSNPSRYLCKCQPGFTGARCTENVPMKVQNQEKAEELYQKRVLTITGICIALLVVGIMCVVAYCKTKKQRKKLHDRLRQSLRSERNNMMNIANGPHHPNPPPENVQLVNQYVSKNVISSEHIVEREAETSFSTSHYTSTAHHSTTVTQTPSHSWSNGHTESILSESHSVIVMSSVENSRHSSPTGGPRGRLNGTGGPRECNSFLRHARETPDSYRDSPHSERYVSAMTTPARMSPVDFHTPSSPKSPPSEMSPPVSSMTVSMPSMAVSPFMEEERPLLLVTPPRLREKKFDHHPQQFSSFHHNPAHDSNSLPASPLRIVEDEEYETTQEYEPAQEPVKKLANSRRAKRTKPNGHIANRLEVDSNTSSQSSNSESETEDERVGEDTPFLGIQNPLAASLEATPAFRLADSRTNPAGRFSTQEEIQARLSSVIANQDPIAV

[7] = tested on: Neuregulin-1 EGF-like domain; assay: binders of neuregulin-1 EGF-like domain, primary screen, biochemical, small-molecule microarray, 635 nm fluorescence (AID 1081); conditions: small-molecule microarray binding, higher = more signal;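 note: binding of the protein to compounds printed on small-molecule microarray slides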
[8] = FRG1 promoter luciferase signal modulators, primary screen, FRG1 inhibition for FSHD, cell-based, C2C12 myotubes, firefly/Renilla luciferase, luminescence (AID 1084); conditions: higher = more signal, called active from +8 up or from −8 down
[9] = binders of probe aFST on microarray, primary screen, stem cell growth factor project, biochemical, small-molecule microarray, fluorescence 635/667 (AID 1086); conditions: higher = more signal;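 note: score merges 667 nm fluorescence with signal-to-noise of each printed compound spot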
[10] = binders of probe aHhip on microarray, primary screen, stem cell growth factor project, biochemical, small-molecule microarray, fluorescence 635/667 (AID 1087); conditions: higher = more signal;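 note: score merges spot fluorescence at 667nm with spot signal to noise ratio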
[11] = tested on: PRMT1 (protein arginine N-methyltransferase 1); assay: PRMT1 binders on small-molecule microarrays, primary screen, biochemical, small-molecule microarray, 635 nm fluorescence (AID 1088); conditions: small-molecule microarray binding, higher = more signal;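 note: binding of Prmt1 protein to compounds spotted on small-molecule microarray slides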
[12] = yeast growth modulation, basal conditions, primary screen, YJM789 clinical isolate, OD600, 24 h (AID 1089);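 note: growth of clinical yeast isolate S. cerevisiae YJM 789 seeded 1000 cells per well; test concentration not given here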; conditions: S. cerevisiae YJM789 growth, higher = more signal, called active from +8 up or from −8 down
[13] = fission yeast growth modulation, primary screen, strain 972, OD600, 24 h, no modulator (AID 1090);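 note: basal condition with compound alone and no growth modifier present; test concentration not given here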; conditions: S. pombe 972 growth, higher = more signal, called active from +8 up or from −8 down
[14] = S. cerevisiae growth modulation with rapamycin, primary screen, strain BY4716, OD600, 96 h (AID 1091); conditions: higher = more signal, called active from +8 up or from −8 down; note: test concentration not given here
[15] = molecular target: Torsin-1A-interacting protein 2 (Homo sapiens) (UniProt Q8NFQ8); assay: LULL1 binders on small-molecule microarray, primary screen, cell lysate, human LULL1 lysate, 635/667 nm fluorescence (AID 1092); conditions: hLULL1 lysate binding, 635 nm fluorescence, higher = more signal;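 note: probe is lysate of COS7 cells overexpressing human LULL1; score merges per-feature 667 nm fluorescence with signal-to-noise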
Torsin-1A-interacting protein 2 (Homo sapiens), sequence (Q8NFQ8 whole entry, looked up): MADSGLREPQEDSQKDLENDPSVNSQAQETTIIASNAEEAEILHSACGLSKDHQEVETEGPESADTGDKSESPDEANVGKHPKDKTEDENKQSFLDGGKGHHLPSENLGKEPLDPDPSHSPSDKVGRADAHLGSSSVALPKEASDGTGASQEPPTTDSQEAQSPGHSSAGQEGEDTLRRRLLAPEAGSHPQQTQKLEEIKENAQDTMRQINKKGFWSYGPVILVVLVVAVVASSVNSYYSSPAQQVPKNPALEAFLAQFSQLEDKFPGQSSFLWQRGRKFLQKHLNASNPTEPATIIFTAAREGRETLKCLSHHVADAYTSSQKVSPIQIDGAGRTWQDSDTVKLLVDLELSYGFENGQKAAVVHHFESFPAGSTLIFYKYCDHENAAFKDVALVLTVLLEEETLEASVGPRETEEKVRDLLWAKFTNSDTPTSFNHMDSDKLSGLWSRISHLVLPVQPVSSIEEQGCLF

[16] = E. coli growth modulation, two-sided OD650, primary screen, E. coli filamentation project, strain DRC41, 24 h (AID 1093); conditions: OD650, 24 h, higher = more signal, called active from +8 up or from −8 down;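 note: MC1000 strain lacking acrAB efflux and sulA so SOS filamentation is blocked; test concentration not given here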
[17] = small-molecule microarray binders of probe aLefty2, primary screen, biochemical, biotinylated probe, 635/667 nm fluorescence (AID 1094); conditions: higher = more signal;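 note: score merges spot fluorescence near 667 nm with spot signal-to-noise ratio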
[18] = tested on: Noggin (protein binding on small-molecule microarray); assay: Noggin binders on small-molecule microarray, primary screen, biochemical, 635/667 nm fluorescence (AID 1095); conditions: 635 nm fluorescence, higher = more signal;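 note: score merges 667 nm feature fluorescence with signal to noise over triplicate slides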
[19] = molecular target: Neurogenic locus notch homolog protein 3 (Homo sapiens) (UniProt Q9UM47); assay: NOTCH3 binders on small-molecule microarray, primary screen, biochemical, 635/667 nm fluorescence (AID 1096); conditions: NOTCH3 binding, 635 nm fluorescence, higher = more signal
Neurogenic locus notch homolog protein 3 (Homo sapiens), sequence (Q9UM47 whole entry, looked up): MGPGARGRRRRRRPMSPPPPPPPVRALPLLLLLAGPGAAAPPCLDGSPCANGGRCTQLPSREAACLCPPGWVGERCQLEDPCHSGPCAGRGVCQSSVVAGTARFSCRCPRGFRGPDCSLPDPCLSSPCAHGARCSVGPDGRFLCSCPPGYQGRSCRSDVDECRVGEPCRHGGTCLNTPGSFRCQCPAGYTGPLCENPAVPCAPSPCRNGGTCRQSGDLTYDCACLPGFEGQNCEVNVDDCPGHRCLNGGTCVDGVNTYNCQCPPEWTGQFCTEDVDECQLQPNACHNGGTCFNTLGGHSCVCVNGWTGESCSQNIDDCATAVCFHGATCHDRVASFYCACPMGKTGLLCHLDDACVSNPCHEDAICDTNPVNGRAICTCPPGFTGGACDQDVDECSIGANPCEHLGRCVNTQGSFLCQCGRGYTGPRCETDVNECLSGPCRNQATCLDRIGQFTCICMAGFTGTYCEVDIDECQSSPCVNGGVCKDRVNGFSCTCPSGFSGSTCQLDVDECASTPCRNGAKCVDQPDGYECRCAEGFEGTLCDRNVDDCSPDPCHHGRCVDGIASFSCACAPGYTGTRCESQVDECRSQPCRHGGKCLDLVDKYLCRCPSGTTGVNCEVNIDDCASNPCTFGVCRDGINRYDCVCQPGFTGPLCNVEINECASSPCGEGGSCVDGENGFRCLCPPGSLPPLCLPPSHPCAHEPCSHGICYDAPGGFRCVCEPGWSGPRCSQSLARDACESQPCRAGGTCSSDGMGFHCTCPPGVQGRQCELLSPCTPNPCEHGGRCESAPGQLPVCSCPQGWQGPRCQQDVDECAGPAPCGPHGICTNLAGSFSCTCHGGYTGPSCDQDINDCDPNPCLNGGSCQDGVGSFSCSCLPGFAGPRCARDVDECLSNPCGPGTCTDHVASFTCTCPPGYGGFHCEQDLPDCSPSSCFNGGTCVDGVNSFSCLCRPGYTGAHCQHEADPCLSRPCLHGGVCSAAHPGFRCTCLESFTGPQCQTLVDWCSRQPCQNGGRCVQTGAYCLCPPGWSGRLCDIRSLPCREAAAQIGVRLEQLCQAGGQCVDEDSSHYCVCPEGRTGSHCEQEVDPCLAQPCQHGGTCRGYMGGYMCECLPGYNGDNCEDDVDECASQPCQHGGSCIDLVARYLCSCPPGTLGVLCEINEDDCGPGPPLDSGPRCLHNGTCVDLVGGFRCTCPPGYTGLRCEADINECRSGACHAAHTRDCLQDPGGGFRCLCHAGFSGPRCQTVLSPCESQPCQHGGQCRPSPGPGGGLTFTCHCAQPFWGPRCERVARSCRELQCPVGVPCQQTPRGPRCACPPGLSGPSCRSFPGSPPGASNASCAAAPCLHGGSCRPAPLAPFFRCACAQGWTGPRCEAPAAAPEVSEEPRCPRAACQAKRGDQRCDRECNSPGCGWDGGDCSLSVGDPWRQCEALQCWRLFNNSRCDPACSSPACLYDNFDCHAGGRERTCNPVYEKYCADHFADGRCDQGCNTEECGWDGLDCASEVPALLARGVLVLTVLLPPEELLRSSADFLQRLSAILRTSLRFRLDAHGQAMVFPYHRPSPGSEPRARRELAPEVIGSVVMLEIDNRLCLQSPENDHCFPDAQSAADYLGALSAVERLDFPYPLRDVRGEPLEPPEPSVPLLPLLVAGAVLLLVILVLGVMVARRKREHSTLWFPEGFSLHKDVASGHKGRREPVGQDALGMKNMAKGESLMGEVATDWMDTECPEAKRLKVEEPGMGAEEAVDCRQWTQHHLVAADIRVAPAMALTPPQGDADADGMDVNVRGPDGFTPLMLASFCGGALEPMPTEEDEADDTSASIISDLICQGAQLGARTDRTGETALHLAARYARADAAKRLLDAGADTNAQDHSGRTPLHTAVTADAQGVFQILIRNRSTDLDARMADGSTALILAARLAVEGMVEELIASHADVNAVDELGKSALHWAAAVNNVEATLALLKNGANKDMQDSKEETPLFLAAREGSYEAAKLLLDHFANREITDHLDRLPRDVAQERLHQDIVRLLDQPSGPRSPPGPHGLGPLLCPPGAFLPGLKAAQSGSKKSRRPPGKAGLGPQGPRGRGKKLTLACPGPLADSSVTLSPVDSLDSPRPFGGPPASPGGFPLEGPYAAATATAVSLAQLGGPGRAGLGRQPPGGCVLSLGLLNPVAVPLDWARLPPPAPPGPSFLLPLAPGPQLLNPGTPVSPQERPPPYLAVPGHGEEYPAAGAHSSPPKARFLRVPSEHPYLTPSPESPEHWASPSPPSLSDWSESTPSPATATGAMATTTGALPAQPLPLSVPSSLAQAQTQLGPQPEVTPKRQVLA

[20] = small-molecule microarray binders of probe aEGFR, primary screen, biochemical, biotinylated probe, 635/667 nm fluorescence (AID 1097); conditions: higher = more signal;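 note: probe is a biotinylated anti-EGFR antibody binding compounds printed on slides; score combines fluorescence near 667 nm and signal to noise of each spot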

SMILES | composite z-score [1] | composite z-score [2] | composite z-score [3] | composite z-score [4] | composite z-score [5] | composite z-score [6] | composite z-score [7] | z-score [8] | composite z-score [9] | composite z-score [10] | composite z-score [11] | z-score [12] | z-score [13] | z-score [14] | composite z-score [15] | z-score [16] | composite z-score [17] | composite z-score [18] | composite z-score [19] | composite z-score [20]
COc1cc(NN2C(C(O)c3ccc(I)cc3)C=CC3C(=O)N(c4ccccc4)C(=O)C32)cc(OC)c1OC (stereo not given) | 0.32 | 0.808 | 0.145 | 0.868 | 1.55 | 2.04 | 1.35 | -2.51 (inactive) | 1.22 | 0.415 | 1.56 | 0.93 (inactive) | -0.229 (inactive) | 0.0332 (inactive) | 3.56 | -0.699 (inactive) | 0.25 | 0.218 | 1.05 | -0.0423
CCCCC(=C=CC[C@H](O)c1ccc(OCCO)cc1)C[C@H](O)COCc1ccccc1 | -0.117 | -0.366 | -0.0409 | 0.692 | -0.238 | 1.06 | 0.879 | -0.947 (inactive) | -0.0834 | 0.152 | 0.857 | 0.85 (inactive) | -1.43 (inactive) | -0.374 (inactive) | 1.36 | 0.125 (inactive) | -0.116 | 0.395 | -0.36 | 0.0028
CC(C)[C@H]1NC(=O)[C@@]23C(=O)N[C@@H](Cc4ccccc4)C2[C@H](C)[C@@]2(C)O[C@H]2C3/C=C/C/C=C\CNC(=O)[C@H](Cc2ccccc2)NC1=O (stereo not given in full) | -0.264 | 0.425 | -0.0462 | 1.01 | 0.878 | 0.781 | 0.957 | 0.304 (inactive) | 0.353 | 0.235 | 1.53 | -0.155 (inactive) | -0.228 (inactive) | 0.246 (inactive) | 2.68 | 0.317 (inactive) | -0.052 | 0.877 | 1.08 | 0.0354
COCCOC(=O)N1C(=O)[C@@]2(c3cc(C#CC4=CCCCC4)ccc31)[C@H](C(=O)N1CCCCCCC1)[C@H]1C(=O)O[C@H](c3ccccc3)[C@H](c3ccccc3)N1[C@@H]2c1ccc(OCCO)cc1 | 1.77 | 0.399 | 0.316 | 0.5 | 0.891 | 0.455 | 1.1 | 1.06 (inactive) | 1.36 | 0.739 | 1.22 | 0.175 (inactive) | -0.534 (inactive) | 1.62 (inactive) | 0.973 | -0.909 (inactive) | 0.726 | 1.52 | 1.06 | 0.265
CC=CC(O)C1C=CC2C(=O)NC(=O)C2N1Nc1ccccn1 (stereo not given) | -0.293 | 0.205 | -0.151 | 0.204 | 1.03 | 0.934 | 1.24 | 0.571 (inactive) | 0.128 | -0.0618 | 1.36 | 0.43 (inactive) | 1.99 (inactive) | 0.544 (inactive) | 0.871 | -0.565 (inactive) | 0.0261 | 0.26 | 0.542 | -0.257
O=C1O[C@H](c2ccccc2)[C@H](c2ccccc2)N2[C@H]1[C@@H](C(=O)N1CCCCCCC1)[C@]1(C(=O)Nc3ccc(C#CC4(O)CCCCCC4)cc31)[C@H]2c1ccc(O)cc1 | 3.63 | 1.42 | 0.807 | 0.822 | 1.36 | 1.36 | 1.2 | -2.46 (inactive) | 2.97 | 0.697 | 1.54 | 0.666 (inactive) | 0.73 (inactive) | 1.19 (inactive) | 3.97 | 0.408 (inactive) | 1.65 | 1.78 | 1.06 | 1.35
C=C(CCCC)C(=O)CC[C@H](OC(=O)c1ccccc1-c1ccccc1C(=O)O)c1ccccc1OCCO | -0.0134 | 0.814 | -0.149 | 0.76 | -0.331 | 1.06 | 1.07 | -1.42 (inactive) | -0.214 | -0.249 | 0.774 | 0.604 (inactive) | -0.659 (inactive) | -0.918 (inactive) | 0.189 | 1.07 (inactive) | -0.183 | 0.512 | -0.025 | -0.162
C=C(COC)C(=O)CC[C@H](OC(C)=O)c1ccc(OCCO)cc1 | -0.198 | -0.722 | -0.0533 | 1.21 | -0.189 | -0.0732 | 1.1 | 1.08 (inactive) | 0.375 | -0.191 | 1.44 | 0.389 (inactive) | -2.5 (inactive) | -1.06 (inactive) | -0.451 | 1.39 (inactive) | -0.211 | 1.93 | 0.711 | -0.0387
COCCOC(=O)N1C(=O)[C@@]2(c3cc(C#CCC(C(=O)OC)C(=O)OC)ccc31)[C@H](c1ccc(OCCO)cc1)N1[C@H](c3ccccc3)[C@H](c3ccccc3)OC(=O)[C@H]1[C@@H]2C(=O)Nc1nc2ccccc2s1 | -0.0598 | 0.215 | -0.17 | 0.383 | 1.22 | -0.0762 | 1.23 | 4.65 (inactive) | 0.524 | -0.148 | 1.57 | 2.28 (inactive) | 2.31 (inactive) | 4.03 (inactive) | 0.828 | 2.5 (inactive) | -0.122 | 0.994 | 1.1 | -0.04
CC(=O)N1CC(C(O)C2C=CC3C(=O)NC(=O)C3N2Nc2ccc(Cl)cc2Cl)c2ccccc21 (stereo not given) | 0.856 | -0.0312 | 0.203 | 0.925 | 1.28 | 1.7 | 0.727 | 0.425 (inactive) | 0.496 | 0.0854 | 0.825 | 1.14 (inactive) | 0.734 (inactive) | 1.81 (inactive) | 2.74 | -0.948 (inactive) | 0.131 | -0.575 | 0.91 | -0.0594
C=CCOC(=O)[C@H]1[C@@H]2C(=O)O[C@@H](c3ccccc3)[C@@H](c3ccccc3)N2[C@@H](c2ccc(OCCOC(=O)[C@H]3C[C@H]4C(=O)N[C@@H](CCCCNC(C)=O)C(=O)N4[C@H]3c3cccc(OCCO)c3)cc2)[C@]12C(=O)Nc1ccc(I)cc12 | 0.276 | 1.01 | -0.144 | 0.818 | 0.656 | 1.29 | 1.26 | 0.29 (inactive) | 2.65 | 0.215 | 1.55 | 1.15 (inactive) | 1.14 (inactive) | 4.54 (inactive) | 2.18 | 1.44 (inactive) | -0.431 | 1.87 | 1.1 | -0.336
CC(C)C(=C=CC[C@H](O)c1cccc(OCCO)c1)CCO | -0.068 | 1.33 | -0.0937 | -0.194 | -0.379 | -0.356 | -0.403 | 0.163 (inactive) | -0.045 | -0.287 | 0.801 | -1.16 (inactive) | -0.538 (inactive) | -1.42 (inactive) | 0.228 | 0.537 (inactive) | -0.285 | 0.683 | 0.234 | -0.165
